Experimental data published in PubChem BioAssay (NCI).
Compounds without any hit were thinned out: in the full panel of roughly 83,000, 20% have a hit.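 Negative percent growth values reflect cell death: -40 means 40% of the cells present at the start died, and -100 means all died.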 The source made the active and inactive calls. The calls were made as follows: active = growth percent below 10; inactive = the rest.

What was measured:
Assay in all cases: NCI-60 one-dose screen, 48 h (100 = growth as untreated, 0 = no growth, -100 = all killed)
Details in all cases: 10 µM unless noted
T-47D breast = test system: T-47D breast
BT-549 breast = test system: BT-549 breast
MDA-MB-435 melanoma = test system: MDA-MB-435 melanoma
SW-620 colon = test system: SW-620 colon
MCF7 breast = test system: MCF7 breast
HCT-116 colon = test system: HCT-116 colon
HCC-2998 colon = test system: HCC-2998 colon
KM12 colon = test system: KM12 colon

Measured: growth

COC(=O)C(Cc1ccccc1)Nc1nc(NC(Cc2ccccc2)C(=O)OC)nc(N2CCOCC2)n1 (stereo not drawn)
inactive: T-47D breast 101% | BT-549 breast 112% | MDA-MB-435 melanoma 105% | SW-620 colon 112% | MCF7 breast 97.8% | HCT-116 colon 99.2% | HCC-2998 colon 110% | KM12 colon 99.7%

CCCCCc1ccc(S(=O)(=O)Nc2cccc(-c3csc(NCCN4CCN(C)CC4)n3)c2)cc1
inactive: T-47D breast 80.1% | BT-549 breast 95.1% | MDA-MB-435 melanoma 29.7% | MCF7 breast 15.5% | KM12 colon 77.7%
active: SW-620 colon 2.57% | HCT-116 colon 4.07% | HCC-2998 colon -6.69%

C#C[C@]1(O)CC[C@H]2[C@@H]3CC=C4c5sc(-c6ccc(C)cc6)nc5CC[C@]4(C)[C@H]3CC[C@@]21C
inactive: T-47D breast 50.4% | BT-549 breast 47.8% | HCT-116 colon 29.4% | HCC-2998 colon 62.6% | KM12 colon 12.7%
active: MDA-MB-435 melanoma -46.4% | SW-620 colon -37.5% | MCF7 breast 1.73%

CC1(C)CC[C@]2(C(=O)O)CC[C@]3(C)C(=CC[C@@H]4[C@@]5(C)CC/C(=N\OCCC#N)C(C)(C)[C@@H]5CC[C@]43C)[C@@H]2C1
inactive: T-47D breast 104% | BT-549 breast 106% | MDA-MB-435 melanoma 101% | SW-620 colon 94.2% | MCF7 breast 95.5% | HCT-116 colon 96.4% | HCC-2998 colon 116% | KM12 colon 105%

O=C(CSc1nnc(-c2ccc3nc(-c4ccccc4)[nH]c3c2)o1)Nc1ccc(C(=O)/C=C/c2ccccc2)cc1
inactive: T-47D breast 98.6% | BT-549 breast 96.8% | MDA-MB-435 melanoma 101% | SW-620 colon 116% | MCF7 breast 87.6% | HCT-116 colon 97% | HCC-2998 colon 106% | KM12 colon 110%

CS(=O)(=O)Nc1cc(-c2ccc3ncc(C#N)c(NCc4ccccc4F)c3c2)cnc1Cl
inactive: KM12 colon 11.5%
active: T-47D breast 3.78% | BT-549 breast -8.8% | MDA-MB-435 melanoma 6.84% | SW-620 colon 8.38% | MCF7 breast 4.76% | HCT-116 colon 4.1% | HCC-2998 colon -1.68%

Cn1ccnc1C(=O)/C=C/c1ccc(CNC(=O)c2c(F)c(F)c(F)c(F)c2F)cc1
active: HCT-116 colon 4.78%
inactive: T-47D breast 41.4% | BT-549 breast 74.1% | MDA-MB-435 melanoma 64.7% | SW-620 colon 38.2% | MCF7 breast 19.4% | HCC-2998 colon 90.7% | KM12 colon 23.2%

Fc1ccc(-c2cc3nc(C(Cl)Cl)nc(-c4ccc(F)cc4)n3n2)cc1
active: SW-620 colon -29.3% | HCT-116 colon 4.72% | HCC-2998 colon -45.8% | KM12 colon -12.5%
inactive: T-47D breast 34.3% | BT-549 breast 47% | MDA-MB-435 melanoma 14.6% | MCF7 breast 24.2%

COc1cc2nc(Cl)nc(Nc3cccc(C4=Nc5c(N)nc(N)nc5NC(c5ccc(Br)cc5)C4)c3)c2cc1OC (stereo not drawn)
inactive: T-47D breast 85.1% | BT-549 breast 87.8% | MDA-MB-435 melanoma 47.4% | SW-620 colon 46.5% | MCF7 breast 39.3% | HCC-2998 colon 41.5% | KM12 colon 24.3%
active: HCT-116 colon -10.5%

NC(N)=Nc1ccc(Oc2cccc(NC(N)=Nc3ccc(I)cc3F)c2)cn1
inactive: T-47D breast 26.1% | BT-549 breast 89.5% | MDA-MB-435 melanoma 68.3% | SW-620 colon 76.3% | HCT-116 colon 58.2% | HCC-2998 colon 70.9% | KM12 colon 47.7%
active: MCF7 breast 7.64%

N/C(=N\C(N)=N\c1nc2ccccc2s1)c1cccc(F)c1
inactive: T-47D breast 74.6% [5 µM] | BT-549 breast 96.7% [5 µM] | MDA-MB-435 melanoma 104% [5 µM] | SW-620 colon 97.2% [5 µM] | MCF7 breast 85.8% [5 µM] | HCT-116 colon 89.3% [5 µM] | HCC-2998 colon 112% [5 µM] | KM12 colon 99.9% [5 µM]

Cc1ccc2c(c1)Oc1nc(N)c(C#N)c(N)c1C2Sc1ccc(F)cc1 (stereo not drawn)
active: T-47D breast -47.1% | BT-549 breast -88.4% | MDA-MB-435 melanoma -93.6% | SW-620 colon -63.6% | MCF7 breast -59.7% | HCT-116 colon -89.9% | HCC-2998 colon -90.9% | KM12 colon -91.4%

COc1ccc(-n2c(SCc3nnc(NC(=O)c4ccc(Br)cc4)s3)nc3cc(OC)c(OC)cc3c2=O)cc1
inactive: T-47D breast 112% | BT-549 breast 137% | MDA-MB-435 melanoma 87.5% | SW-620 colon 95.7% | MCF7 breast 85.6% | HCT-116 colon 96.2% | HCC-2998 colon 88.2% | KM12 colon 90.6%

N/C(=N\C(N)=N\c1nc2ccccc2s1)c1ccncc1Cl
active: MDA-MB-435 melanoma 6.13%
inactive: T-47D breast 55.4% | BT-549 breast 43.8% | SW-620 colon 24.1% | MCF7 breast 75.6% | HCT-116 colon 23.3% | HCC-2998 colon 76.6% | KM12 colon 24.1%

CCCn1cnc2c(c1=N)C(c1ccc(OC)cc1)c1sc3c(CC)cccc3c1O2 (stereo not drawn)
active: MDA-MB-435 melanoma -44.5% | HCT-116 colon 9.7%
inactive: T-47D breast 27.9% | BT-549 breast 33.3% | SW-620 colon 28.4% | MCF7 breast 18.4% | HCC-2998 colon 19.2% | KM12 colon 16.8%

Cn1ccnc1C(=O)/C=C/c1ccc(CNC(=O)c2ccc(F)cc2)cc1
inactive: T-47D breast 33.4% | BT-549 breast 43.2% | MDA-MB-435 melanoma 44.1% | MCF7 breast 11.6% | HCT-116 colon 13.2% | HCC-2998 colon 35.9% | KM12 colon 22.1%
active: SW-620 colon 9.37%

NC(N)=Nc1ccc(Oc2cccc(Nc3ccc(Br)c(C(F)(F)F)c3)c2)cc1
inactive: T-47D breast 22.4% | BT-549 breast 42.7%
active: MDA-MB-435 melanoma 8.6% | SW-620 colon -31% | MCF7 breast -1.08% | HCT-116 colon -25% | HCC-2998 colon -28.1% | KM12 colon -27.2%

COc1cc2nc(Cl)nc(Nc3cccc(C4=Nc5c(N)nc(N)nc5NC(c5ccccc5)C4)c3)c2cc1OC (stereo not drawn)
inactive: T-47D breast 67.5% | BT-549 breast 81.6% | MDA-MB-435 melanoma 101% | SW-620 colon 85.4% | MCF7 breast 70.5% | HCT-116 colon 74.6% | HCC-2998 colon 94.3% | KM12 colon 78.3%

COc1ccc(COc2ccc(/C=C3\C(=O)Nc4ccccc43)cc2OC)cc1
inactive: T-47D breast 113% | BT-549 breast 92.1% | MDA-MB-435 melanoma 106% | SW-620 colon 99.1% | MCF7 breast 94% | HCT-116 colon 108% | HCC-2998 colon 102% | KM12 colon 104%

CC[C@H](CO)Nc1ccc2ncc(C#Cc3cncc(C(=O)Nc4ccc(CN5CCN(C)CC5)c(C(F)(F)F)c4)c3)n2n1
active: T-47D breast -69.5% | BT-549 breast -97.4% | MDA-MB-435 melanoma -91.4% | SW-620 colon -50.8% | MCF7 breast -73.1% | HCT-116 colon -94.3% | HCC-2998 colon -59.4% | KM12 colon -61.9%

Cn1cc(-c2nnc(N)nc2-c2c[nH]c3ccc(F)cc23)c2cc(F)ccc21
inactive: T-47D breast 26.1% | BT-549 breast 71.2% | MDA-MB-435 melanoma 94.8% | SW-620 colon 59.8% | MCF7 breast 30.4% | HCT-116 colon 62.1% | HCC-2998 colon 93.1% | KM12 colon 74.5%

O=C(CCC(=O)N1CCOCC1)OCCCCCCSc1ccc([N+](=O)[O-])c2nonc12
active: T-47D breast -36.2% | BT-549 breast -52.5% | MDA-MB-435 melanoma -88.1% | SW-620 colon -54.9% | MCF7 breast -57.7% | HCT-116 colon -54.7% | HCC-2998 colon -69.4% | KM12 colon -68.7%

CCC(NC(c1cc2cccc3ccc4cccc1c4c32)c1nnnn1C(C)(C)C)C1CCCCC1 (stereo not drawn)
inactive: T-47D breast 74.6% | BT-549 breast 50.5% | MDA-MB-435 melanoma 60% | SW-620 colon 61.5% | MCF7 breast 48.2% | HCT-116 colon 40.6% | HCC-2998 colon 90.3% | KM12 colon 67.8%

Fc1ccc(-c2cc3nc(C(Cl)Cl)nc(-c4ccco4)n3n2)cc1
inactive: BT-549 breast 82.4%
active: T-47D breast 7.31% | MDA-MB-435 melanoma -1.86% | SW-620 colon 3.29% | MCF7 breast -8.71% | HCT-116 colon -36.8% | HCC-2998 colon -69.1% | KM12 colon -24.5%

CCCCCCCn1cc2c(NCCc3ccccc3)ncnc2n1
inactive: T-47D breast 94.5% | BT-549 breast 100% | MDA-MB-435 melanoma 96.6% | SW-620 colon 92.8% | MCF7 breast 86.9% | HCT-116 colon 96.6% | HCC-2998 colon 116% | KM12 colon 97%

C=C(C=O)[C@@H]1CC[C@]2(COC(C)=O)CC[C@]3(C)C(CC[C@@H]4[C@@]5(C)CC[C@H](OC(C)=O)C(C)(C)[C@@H]5CC[C@]43C)[C@@H]12 (stereo partly drawn)
active: T-47D breast 4.4% | MDA-MB-435 melanoma -13.6% | SW-620 colon 0.204% | MCF7 breast -33.5% | HCT-116 colon -58.4% | HCC-2998 colon -63% | KM12 colon -40.8%
inactive: BT-549 breast 11.1%

NC(N)=Nc1ccc(Oc2cccc(Nc3ccc(Cl)c(C(F)(F)F)c3)c2)cc1
inactive: T-47D breast 35.3% | BT-549 breast 77% | MDA-MB-435 melanoma 32.3% | SW-620 colon 30.2% | MCF7 breast 11.3% | HCT-116 colon 27.5% | HCC-2998 colon 20.3%
active: KM12 colon 7.04%

Cc1ccc(N2C(=O)/C(=C/C=C/c3ccco3)SC2=S)cc1
inactive: T-47D breast 71.6% | BT-549 breast 126% | MDA-MB-435 melanoma 90.6% | SW-620 colon 90.1% | MCF7 breast 66.4% | HCT-116 colon 94.2% | HCC-2998 colon 101% | KM12 colon 95.4%

COc1cc(/C=C2\C(=O)Nc3ccccc32)ccc1OCc1ccc(F)cc1
inactive: T-47D breast 107% | BT-549 breast 116% | MDA-MB-435 melanoma 103% | SW-620 colon 106% | MCF7 breast 87.8% | HCT-116 colon 107% | HCC-2998 colon 119% | KM12 colon 101%

COc1ccc(C2CC(c3cccc(Nc4nc(Cl)nc5cc(OC)c(OC)cc45)c3)=Nc3c(N)nc(N)nc3N2)cc1 (stereo not drawn)
inactive: T-47D breast 81.7% | BT-549 breast 81.4% | MDA-MB-435 melanoma 83.5% | SW-620 colon 74% | MCF7 breast 74.4% | HCT-116 colon 46.3% | HCC-2998 colon 83.4% | KM12 colon 57.1%

CCNC(=O)N1CCc2cc(OC)c(OCCc3ccc(OC)nc3)cc2C1c1ccc(OC)cc1C (stereo not drawn)
inactive: T-47D breast 49% | BT-549 breast 29.2% | MDA-MB-435 melanoma 15% | SW-620 colon 16% | MCF7 breast 22.2% | HCT-116 colon 14.4% | HCC-2998 colon 42.8% | KM12 colon 21.2%
